# Results taken from article PMC7862700, “An all-to-all approach to the identification of sequence-specific readers for epigenetic DNA modifications on cytosine”.
# Key:
# Experiment in all cases: DAPPL (digital affinity profiling via proximity ligation, sequencing); 10 mM Tris-HCl pH 7.5, 50 mM NaCl, 1 mM DTT, 4% glycerol, room temperature, 30 min; GST-TFs on glutathione beads, 16-mer random dsDNA library, 0.1% formaldehyde crosslink after washing; high values mean tight binding
# FEV = molecular target: T1, FEV (Homo sapiens, UniProt Q99581 1-238); settings: protein: recombinant; tags: N-terminal GST; dsDNA, one strand shown
# T1 sequence: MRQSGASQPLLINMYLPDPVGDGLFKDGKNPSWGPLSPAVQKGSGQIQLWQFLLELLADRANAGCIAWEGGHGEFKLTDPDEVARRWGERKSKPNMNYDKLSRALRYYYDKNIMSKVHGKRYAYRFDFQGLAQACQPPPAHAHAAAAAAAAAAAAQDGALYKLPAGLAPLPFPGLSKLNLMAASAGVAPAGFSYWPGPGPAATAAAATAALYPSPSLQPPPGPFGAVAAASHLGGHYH
# Procedure, shortened: (§1)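 GST fusions of human transcription factors were expressed in yeast and captured with glutathione beads. Once given DNA barcodes and pooled alongside a tag-only sample, they were incubated for 30 min at room temperature with 200 nmole of a random double-stranded 16-mer DNA library in Tris/NaCl/DTT/glycerol buffer, then washed, crosslinked (0.1% formaldehyde), proximity-ligated, PCR-amplified and sequenced on an Illumina NextSeq500. The binding signal of each hexamer is its read frequency for a factor divided by its frequency for the tag-only sample.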
# ETV5 = ETV5 (Homo sapiens, UniProt P41161 1-510); settings: protein: recombinant; tags: N-terminal GST; dsDNA, one strand shown
# Procedure, shortened: as §1
# HSF1 = HSF1 (Homo sapiens, UniProt Q00613 1-529); settings: protein: recombinant; tags: N-terminal GST; chain copies: 3; dsDNA, one strand shown
# Procedure, shortened: as §1
# SPIC = molecular target: T2, SPIC (Homo sapiens, UniProt Q8N5J4 1-248); settings: protein: recombinant; tags: N-terminal GST; dsDNA, one strand shown
# T2 sequence: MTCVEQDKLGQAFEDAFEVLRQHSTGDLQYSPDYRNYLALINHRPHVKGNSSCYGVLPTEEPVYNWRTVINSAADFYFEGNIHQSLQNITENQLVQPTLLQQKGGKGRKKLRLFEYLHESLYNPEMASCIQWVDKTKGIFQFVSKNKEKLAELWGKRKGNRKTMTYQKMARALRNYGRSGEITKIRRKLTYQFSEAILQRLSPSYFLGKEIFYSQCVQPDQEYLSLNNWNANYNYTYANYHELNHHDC
# Procedure, shortened: as §1
# ELF4 = ELF4 (Homo sapiens, UniProt Q99607 1-663); settings: protein: recombinant; tags: N-terminal GST; dsDNA, one strand shown
# Procedure, shortened: as §1
# ELK4 = molecular target: T3, ELK4 (Homo sapiens, UniProt P28324-2 1-405); settings: protein: recombinant; tags: N-terminal GST; dsDNA, one strand shown
# T3 sequence: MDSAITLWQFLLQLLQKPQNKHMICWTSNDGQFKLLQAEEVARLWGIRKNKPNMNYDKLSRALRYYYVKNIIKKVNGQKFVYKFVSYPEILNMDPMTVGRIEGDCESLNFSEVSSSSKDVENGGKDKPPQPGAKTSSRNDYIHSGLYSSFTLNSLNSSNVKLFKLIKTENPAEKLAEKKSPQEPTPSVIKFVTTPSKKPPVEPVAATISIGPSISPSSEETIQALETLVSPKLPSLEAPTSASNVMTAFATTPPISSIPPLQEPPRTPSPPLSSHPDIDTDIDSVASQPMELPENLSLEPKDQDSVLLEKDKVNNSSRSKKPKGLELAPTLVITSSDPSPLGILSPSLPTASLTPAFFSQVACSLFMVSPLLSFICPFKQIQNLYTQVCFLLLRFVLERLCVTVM
# Procedure, shortened: as §1
# ETV2 = molecular target: T4, ETV2 (Homo sapiens, UniProt O00321 1-342); settings: protein: recombinant; tags: N-terminal GST; dsDNA, one strand shown
# T4 sequence: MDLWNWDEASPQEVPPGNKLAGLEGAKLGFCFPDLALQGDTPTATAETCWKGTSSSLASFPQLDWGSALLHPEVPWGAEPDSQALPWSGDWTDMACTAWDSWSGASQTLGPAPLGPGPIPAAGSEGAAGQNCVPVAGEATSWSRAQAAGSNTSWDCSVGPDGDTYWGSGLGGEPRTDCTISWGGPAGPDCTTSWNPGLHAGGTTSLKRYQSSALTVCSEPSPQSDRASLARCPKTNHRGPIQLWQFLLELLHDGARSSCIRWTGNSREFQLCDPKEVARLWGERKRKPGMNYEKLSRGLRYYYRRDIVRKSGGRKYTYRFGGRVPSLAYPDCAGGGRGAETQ
# Procedure, shortened: as §1
# ELF3 = molecular target: T5, ELF3 (Homo sapiens, UniProt P78545 1-371); settings: protein: recombinant; tags: N-terminal GST; dsDNA, one strand shown
# T5 sequence: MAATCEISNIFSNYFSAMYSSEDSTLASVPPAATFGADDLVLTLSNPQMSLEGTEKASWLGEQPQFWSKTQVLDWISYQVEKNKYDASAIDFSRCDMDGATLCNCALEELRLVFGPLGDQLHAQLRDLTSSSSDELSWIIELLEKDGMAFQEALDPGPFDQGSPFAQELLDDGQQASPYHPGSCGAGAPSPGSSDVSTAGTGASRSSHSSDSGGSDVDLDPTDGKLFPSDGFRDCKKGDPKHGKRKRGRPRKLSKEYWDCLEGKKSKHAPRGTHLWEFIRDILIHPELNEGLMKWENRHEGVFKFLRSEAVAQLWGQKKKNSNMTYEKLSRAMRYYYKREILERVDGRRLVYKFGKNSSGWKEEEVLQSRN
# Procedure, shortened: as §1
# CRX = CRX (Homo sapiens, UniProt O43186 1-299); settings: protein: recombinant; tags: N-terminal GST; dsDNA, one strand shown
# Procedure, shortened: as §1
# ETV5, sequence (P41161 whole entry): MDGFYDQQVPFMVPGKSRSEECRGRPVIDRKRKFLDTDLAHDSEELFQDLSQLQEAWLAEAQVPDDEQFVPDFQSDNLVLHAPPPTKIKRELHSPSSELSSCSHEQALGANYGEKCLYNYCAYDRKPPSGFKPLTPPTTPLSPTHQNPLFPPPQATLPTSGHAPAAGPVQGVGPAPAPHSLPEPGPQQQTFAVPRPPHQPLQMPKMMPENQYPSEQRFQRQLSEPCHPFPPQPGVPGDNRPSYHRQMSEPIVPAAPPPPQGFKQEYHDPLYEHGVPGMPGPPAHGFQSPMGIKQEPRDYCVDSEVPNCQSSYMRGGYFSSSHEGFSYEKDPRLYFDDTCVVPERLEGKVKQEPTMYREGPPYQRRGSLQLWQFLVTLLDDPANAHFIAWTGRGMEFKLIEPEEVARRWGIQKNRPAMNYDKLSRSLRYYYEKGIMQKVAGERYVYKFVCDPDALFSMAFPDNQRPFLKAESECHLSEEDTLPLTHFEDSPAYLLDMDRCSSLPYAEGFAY
# CRX, sequence (O43186 whole entry): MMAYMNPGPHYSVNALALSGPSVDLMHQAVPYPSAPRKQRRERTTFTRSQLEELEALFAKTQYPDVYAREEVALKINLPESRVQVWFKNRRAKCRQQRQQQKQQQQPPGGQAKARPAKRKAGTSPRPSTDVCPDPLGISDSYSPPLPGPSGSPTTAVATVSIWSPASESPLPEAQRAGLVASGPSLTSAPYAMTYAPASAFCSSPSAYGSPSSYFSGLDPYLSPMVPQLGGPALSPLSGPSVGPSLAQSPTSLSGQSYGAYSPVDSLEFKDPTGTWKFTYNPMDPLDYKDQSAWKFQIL
# HSF1, sequence (Q00613 whole entry): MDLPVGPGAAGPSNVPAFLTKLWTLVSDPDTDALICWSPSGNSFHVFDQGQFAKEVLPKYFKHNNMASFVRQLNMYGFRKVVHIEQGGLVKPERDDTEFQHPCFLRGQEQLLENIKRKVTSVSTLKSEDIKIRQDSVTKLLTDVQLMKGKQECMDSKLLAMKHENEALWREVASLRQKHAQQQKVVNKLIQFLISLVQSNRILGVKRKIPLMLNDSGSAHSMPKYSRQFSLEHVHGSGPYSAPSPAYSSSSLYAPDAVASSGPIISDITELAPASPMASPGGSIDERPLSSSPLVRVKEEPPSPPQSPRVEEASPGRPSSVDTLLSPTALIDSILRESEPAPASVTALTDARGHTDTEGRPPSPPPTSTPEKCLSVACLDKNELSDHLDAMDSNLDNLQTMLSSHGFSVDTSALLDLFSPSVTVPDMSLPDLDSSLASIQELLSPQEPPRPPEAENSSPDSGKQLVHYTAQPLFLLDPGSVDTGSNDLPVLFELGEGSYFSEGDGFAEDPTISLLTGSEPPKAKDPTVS
# ELF4, sequence (Q99607 whole entry): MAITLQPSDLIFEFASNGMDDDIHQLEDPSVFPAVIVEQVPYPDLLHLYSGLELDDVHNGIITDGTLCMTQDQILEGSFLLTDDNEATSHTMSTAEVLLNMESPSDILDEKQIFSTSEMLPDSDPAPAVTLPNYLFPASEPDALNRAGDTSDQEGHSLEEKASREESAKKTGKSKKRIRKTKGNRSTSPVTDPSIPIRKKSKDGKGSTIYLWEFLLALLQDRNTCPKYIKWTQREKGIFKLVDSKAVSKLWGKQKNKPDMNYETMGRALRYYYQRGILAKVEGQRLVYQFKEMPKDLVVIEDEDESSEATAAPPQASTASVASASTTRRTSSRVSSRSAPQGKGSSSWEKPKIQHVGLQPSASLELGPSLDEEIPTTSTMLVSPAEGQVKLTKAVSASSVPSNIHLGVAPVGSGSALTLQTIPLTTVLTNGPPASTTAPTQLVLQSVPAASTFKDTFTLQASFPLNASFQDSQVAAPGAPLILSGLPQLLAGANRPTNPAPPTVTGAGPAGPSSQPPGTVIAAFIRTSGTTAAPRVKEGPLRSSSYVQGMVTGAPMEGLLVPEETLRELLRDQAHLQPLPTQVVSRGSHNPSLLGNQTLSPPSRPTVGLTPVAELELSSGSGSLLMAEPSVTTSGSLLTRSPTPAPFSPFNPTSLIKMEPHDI
sequence,measurement,setting,value
CTAGGT,binding signal,FEV,"1.07 fold enrichment (6-mer frequency, TF over GST control)"
same,binding signal,ETV5,"1.18 fold enrichment (6-mer frequency, TF over GST control)"
same,binding signal,HSF1,"1.19 fold enrichment (6-mer frequency, TF over GST control)"
same,binding signal,SPIC,"1.26 fold enrichment (6-mer frequency, TF over GST control)"
same,binding signal,ELF4,"1.12 fold enrichment (6-mer frequency, TF over GST control)"
same,binding signal,ELK4,"1.18 fold enrichment (6-mer frequency, TF over GST control)"
same,binding signal,ETV2,"1.07 fold enrichment (6-mer frequency, TF over GST control)"
same,binding signal,ELF3,"1.18 fold enrichment (6-mer frequency, TF over GST control)"
same,binding signal,CRX,"1.05 fold enrichment (6-mer frequency, TF over GST control)"
